Bioassay records as filed in PubChem.
ERAP1 HTS inh – inhibitors of human ERAP1 aminopeptidase | Q9NZ08 | recombinant ERAP1, Leu-AMC fluorescence, 60 min | inhibition, % at 10.7 µM | 340,000 compounds, 0.15% hits;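 active = mean replicate inhibition of at least 30%, or all replicates individually reaching that 30% level; inactive = mean below 30% and not every replicate reaching it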;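 also: 0% = neutral control wells and 100% = L-leucinethiol positive control wells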
DENV2 CPE rescue – DENV2-induced cell death inhibition. DENV2-infected cells, cytopathic effect rescue, plate reader. CPE inhibition, % at 9.99 µM. 350,000 compounds, 1.7% hits. AID 651640; in the data active = CPE inhibition above about 20%, passing the limit was not always enough; inconclusive = no clear call, values can overlap the other calls; tested in BHK-21 cells;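 also: 0% = median of neutral control wells and 100% = median of positive control wells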
ERp5 inh – blocks human ERp5 reductase activity on insulin. 350,000 compounds, 0.05% hits. ERp5 insulin aggregation, absorbance 650 nm, 90 min. inhibition, % at 9.99 µM. Q15084;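 active = mean replicate inhibition above about 25%, with every replicate also reaching it, limit read from the data, passing the limit was not always enough; inconclusive = only one of those two criteria met; inactive = neither criterion met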
MLL AF4-AF9 inh – MLL-AF4/AF9 protein interaction inhibition | P42568 | AlphaScreen, biotin-AF4 peptide binding to FLAG-AF9 | inhibition, % at 10 µM | 350,000 compounds, 0.47% hits | AID 651704;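 active = every replicate reaching a set inhibition limit, whatever the replicate mean, cut at about 25% in these data; inconclusive = mean inhibition reaches that limit but some replicates miss it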;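 also: 0% = plate neutral control median and 100% = total signal loss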
PDI turbidity – PDI (human) enzyme inhibition | inhibition, % at 10 µM | 350,000 compounds, 0.052% hits | P07237 | PDI insulin aggregation turbidity, A650, 90 min;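 active = mean inhibition across replicates of 30% or more, whatever share of single replicates reach that level; inconclusive = mean inhibition below 30% while every single replicate reaches 30%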
Target sequence (P07237 whole entry, looked up): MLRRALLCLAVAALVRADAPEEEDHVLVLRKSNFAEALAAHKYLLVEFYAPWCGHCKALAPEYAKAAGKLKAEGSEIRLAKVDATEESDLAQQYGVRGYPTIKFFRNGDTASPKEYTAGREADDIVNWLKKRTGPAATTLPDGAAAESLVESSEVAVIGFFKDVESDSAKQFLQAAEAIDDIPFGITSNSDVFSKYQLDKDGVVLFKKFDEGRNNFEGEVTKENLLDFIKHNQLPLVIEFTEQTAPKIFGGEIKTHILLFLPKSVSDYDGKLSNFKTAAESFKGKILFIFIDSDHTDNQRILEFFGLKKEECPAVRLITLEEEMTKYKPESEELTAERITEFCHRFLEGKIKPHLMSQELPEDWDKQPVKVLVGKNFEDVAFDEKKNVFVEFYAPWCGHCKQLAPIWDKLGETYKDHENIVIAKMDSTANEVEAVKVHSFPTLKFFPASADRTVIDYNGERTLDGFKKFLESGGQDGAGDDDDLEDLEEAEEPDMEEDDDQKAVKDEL
An asterisk follows results filed as active; ? = inconclusive; / = no result shown; ! = a repeat was not active. Rows were chosen to be rich in hits. Some 1.8% of all compounds tested hit in one or more screens of this group.

SMILES	ERAP1 HTS inh	DENV2 CPE rescue	ERp5 inh	MLL AF4-AF9 inh	PDI turbidity
CC(CCc1ccc(O)cc1)NC(c1ccccc1)c1ccc(Cl)cc1 (configuration not stated)	-1.0	55.4*	1.7	3.8	15.4
COc1ccc2c3c(n(C)c2c1)[C@@H](CO)N(Cc1ccncc1)CC31CCN(C(=O)C2CCC2)CC1	1.1	0.0	-11.0	-1.1	/
N#C[C@@H]1[C@@H](c2ccc(-c3cccc(F)c3)cc2)[C@H](CO)N1c1nc(-c2ccccc2)cs1	-5.8	90.5*	-2.0	1.0	/
Cc1onc(-c2ccc3c(c2)OCO3)c1-c1ccc2[nH]ccc2c1	0.7	-1.1	4.7	1.7	-11.3
CCOC(=O)[C@]12CCCC=C1N(CCC1=CCCCC1)C(=O)[C@H](CC(=O)NCc1cccc3ccccc13)C2	-0.6	21.7*	2.3	/	/
CN1c2ccc(C3=CCCCC3)cc2[C@H]2[C@H](CCN2C(=O)C2CCCCC2)[C@H]1CO	3.0	11.9	-2.7	26.5*	/
Cc1nnc(NC(=O)CSc2nnc(CC(=O)Nc3ccccc3F)n2C)s1	-3.2	1.4	-0.5	53.4*	2.6
COc1ccccc1C#Cc1ccc2c(c1)O[C@H](CN(C)C(C)=O)[C@H](C)CN([C@H](C)CO)S2(=O)=O	1.2	13.8	-1.2	1.8	/
CC(OC(=O)C1=COCCO1)C(=O)Nc1ccc(Cl)cn1 (configuration not stated)	-0.9	69.5*	-3.4	-2.5	0.3
COCC(=O)N1[C@H](CO)[C@H]2c3ccccc3N(C(=O)Nc3ccccc3Cl)C[C@H]21	0.5	?	-6.9	-2.5	/
COc1cccc(S(=O)(=O)N(C)C[C@@H]2OCc3cnnn3CCCC(=O)N([C@@H](C)CO)C[C@@H]2C)c1	-11.6	20.1*!	2.9	-1.4	2.4
O=C(C[C@H]1CC[C@@H]2[C@H](COC[C@@H](O)CN2S(=O)(=O)c2ccc(Cl)cc2)O1)NCc1ccc(Cl)c(Cl)c1	-1.3	-6.6	-5.6	5.2	/
COC(=O)C1=CN(Cc2ccc(OC)cc2)C=C(C(=O)OC)C1c1cccs1	-6.4	-0.8	0.3	-12.9	-13.3
CN(CC(=O)Nc1cccc2ccccc12)C(=O)c1ccc(NC(=O)CC#N)cc1	-9.5	-3.2	6.9	0.0	-0.8
COc1ccc(CN2C[C@H](O)COC[C@H]3O[C@H](CC(=O)NCc4ccncn4)CC[C@@H]32)cc1	1.6	20.8*	-1.5	-2.3	/
COC(=O)CCS(=O)(=O)c1nc(-c2ccccc2)cc(C(F)(F)F)n1	/	/	/	/	1.2
COc1ccc2c3c(n(C)c2c1)[C@@H](CO)N(C(=O)CC1CC1)CC31CCN(C(=O)C2CCCC2)CC1	5.0	-3.2	-4.4	-2.2	/
CC(=O)NCCCC[C@@H]1NC(=O)[C@@H]2C[C@H](C(=O)O)[C@H](c3ccc(O)cc3)N2C1=O	0.2	4.7	1.0	0.9	/
Cc1ccccc1S(=O)(=O)N[C@@H]1CC[C@H](CCn2cc(-c3ccccc3)nn2)O[C@@H]1CO	4.3	20.8*	0.7	-3.8	/
CCn1c(SCc2cccc(F)c2)nnc1-c1ccncc1	-3.3	46.8*	-0.8	-1.0	-1.8
C[C@H](CO)N1C[C@H](C)[C@H](CN(C)Cc2ccc(C(=O)O)cc2)Oc2ccc(NC(=O)Nc3ccc4c(c3)OCO4)cc2C1=O	-0.1	-4.6	1.1	0.2	/
CCC(=O)Nc1ccc2c(c1)C(=O)N(C)C[C@H](OC)[C@H](C)CN(Cc1ccccc1OC)[C@@H](C)CO2	1.2	22.4*	3.1	-8.1	/
COCCn1c(C)cc(C(=O)CSc2cc(C)c3ccccc3n2)c1C	/	/	/	/	8.6
C#CCOCCOCCOCCNc1nc(N2CCN(C(=O)C([C@@H](C)O)n3cc([C@@H](N)CCCCN)nn3)CC2)nc(N2CCN(C(=O)[C@H](CCCCN)n3cc([C@@H](N)[C@H](C)CC)nn3)CC2)n1 (some centres not stated)	-3.1	-1.3	2.0	59.3*	4.5
COc1cc(/C=C/c2cccc[n+]2C)ccc1OCC(=O)Nc1cccc(Cl)c1	14.3	24.8*	8.2	6.6	5.4
SMILES	ERAP1 HTS inh	DENV2 CPE rescue	ERp5 inh	MLL AF4-AF9 inh	PDI turbidity
C[C@@H]1CN([C@@H](C)CO)C(=O)Cc2cc(N(C)C)ccc2O[C@@H]1CN(C)Cc1ccc(Oc2ccccc2)cc1	-1.0	2.1	-3.7	38.0*	/
CC(=O)NC[C@H]1[C@@H](c2ccc(-c3cccnc3)cc2)[C@H](CO)N1C(=O)C1CC1	-0.9	28.2*	4.0	-0.3	/
C[C@@H]1CCCCO[C@@H](CN(C)S(=O)(=O)c2ccc(F)cc2)[C@@H](C)CN([C@@H](C)CO)C(=O)c2cc(NC(=O)CCCN(C)C)ccc2O1	1.4	-3.7	-3.3	3.4	/
CNC[C@H]1Oc2ccc(NC(=O)CCN3CCOCC3)cc2C(=O)N([C@H](C)CO)C[C@@H]1C	0.7	27.4*	4.6	-16.6	/
COc1ccccc1Nc1ccc2c(O)cc(S(=O)(=O)O)cc2c1	37.9*	?	0.7	-24.1	-3.7
O=C(c1ccccc1)N1CC(=O)N2[C@@H](CO)[C@H](c3ccc(C#Cc4ccccc4)cc3)[C@@H]2C1	-1.8	-1.5	1.5	-0.2	/
Nc1ccc(N2CCOCC2)c2nonc12	5.2	2.6	22.1	10.8	66.3*
Cc1cc(C(=O)Nc2cccc3c2O[C@H](CN(C)Cc2ccccc2)[C@H](C)CN([C@@H](C)CO)C3=O)n(C)n1	1.7	10.1	-0.8	-0.5	/
C#CCOCCOCCOCCNc1nc(N2CCN(C(=O)[C@H](CCCCN)n3cc(CN)nn3)CC2)nc(N2CCN(C(=O)[C@H](CCC(=O)O)n3cc([C@@H](N)CCCCN)nn3)CC2)n1	/	14.2	1.0	73.8*	-3.8
C[C@H](CO)N1C[C@H](C)[C@H](CN(C)CC2CCCCC2)OCCCC[C@H](C)Oc2ccc(NS(=O)(=O)c3ccccc3)cc2C1=O	2.2	-9.4	1.0	6.8	/
CO[C@H]1CN(C)C(=O)c2ccc(NC(=O)Nc3cccc(F)c3)cc2OC[C@H](C)N(C(=O)Nc2c(C)noc2C)C[C@@H]1C	0.6	-4.0	2.6	-0.1	/
O=C(C[C@@H]1CC[C@@H]2[C@H](COC[C@@H](O)CN2Cc2nccs2)O1)NCc1ccc(Oc2ccccc2)cc1	2.9	-0.2	-3.2	-0.3	/
O=C(Nc1ccc(Cl)cc1)N[C@H]1CC[C@H](CCn2cc(C3(O)CCCC3)nn2)O[C@H]1CO	-0.8	3.6	-5.8	-6.2	/
COc1ccccc1-c1ccc2c(c1)O[C@@H](CN(C)Cc1ccc3c(c1)OCO3)[C@@H](C)CN([C@H](C)CO)S2(=O)=O	0.0	-5.0	0.1	2.0	/
CNC[C@H]1Oc2c(NS(=O)(=O)c3cccs3)cccc2C(=O)N([C@@H](C)CO)C[C@H]1C	-3.8	26.5*	-8.4	-2.7	/
